The full ranking holds about 4,100 sequences; the median of “RBNS R-value (6-mer enrichment in protein-bound RNA vs input library)” is about 0.96, and the highest 2% start at about 2.4. Many of the other results were omitted from the sample, so the highest values are more common in it than they were.
Test system: PyIESI-1 RRM domain (Plasmodium yoelii PY17X_0911200 aa 795-956, GST fusion)
Test: RBNS R-value (6-mer enrichment in protein-bound RNA vs input library) (ratio); higher = stronger binding preference; the methods of the paper give 50 / 100 / 500 nM protein instead
Procedure: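 RNA Bind-n-Seq: recombinant GST-tagged IESI-1 RRM domain was incubated at room temperature with a random 40-nt in vitro transcribed RNA library at 250, 500 or 1000 nM protein. Bound RNA was pulled down on glutathione beads and sequenced. R-value is the enrichment of each 6-mer in the bound RNA relative to the input library. Each 6-mer sits inside the random 40-mer context, not as an isolated oligo. Values are replicate 1 only.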

Sequence	RBNS R-value (protein concentration: 250 nM)	RBNS R-value (protein concentration: 500 nM)	RBNS R-value (protein concentration: 1000 nM)
GCUGAG	1.21	1.18	1.15
CUGACC	1.23	1.22	1.27
CUAAGC	0.741	0.738	0.733
GUGUUC	0.821	0.855	0.82
CGAUCC	1.19	1.22	1.26
GGUGAG	0.98	0.993	0.943
UAGAUC	0.818	0.834	0.838
AAUUCG	1.08	1.08	1.08
GUGAUC	1.68	1.71	1.81
AUGGGA	1.34	1.34	1.29
GAUGGC	3.56	3.12	3.1
GAUGUC	2.55	2.44	2.5
GAUGUA	2.51	2.41	2.52
UAUGUG	0.924	0.971	0.978
CGAUUA	1.73	1.79	1.94
GUGGCC	0.987	0.981	0.976
UGAUGG	5.96	5.24	5.21
GGAGCG	1.01	1.01	0.994
AAUUCA	0.88	0.882	0.917
GAUGCG	2.54	2.45	2.52
CUAUUU	0.653	0.681	0.664
GAUGGG	2.54	2.43	2.36
CUGCAU	0.892	0.929	0.917

Sequence	RBNS R-value (protein concentration: 250 nM)	RBNS R-value (protein concentration: 500 nM)	RBNS R-value (protein concentration: 1000 nM)
UGAUCC	2.58	2.6	2.82
AGGAUU	1.06	1.04	0.995
AACUUC	0.893	0.92	0.901
GAGGAC	1.09	1.06	1.02
AUAUGA	1.78	1.74	1.84
GGAUGA	1.75	1.71	1.69
AACCAG	0.915	0.9	0.923
AAUUCC	1.12	1.09	1.12
AGCUCC	0.982	0.991	1
CGAACC	1.09	1.06	1.06
AUAAAA	0.85	0.843	0.844
UAUGGC	1.41	1.37	1.34
GUCUGG	0.813	0.839	0.796
GGAUCA	0.767	0.764	0.736
ACUGCG	1.12	1.13	1.13
AUGAGC	1.51	1.48	1.49
CAUUUG	1.31	1.35	1.38
UACGGA	0.876	0.89	0.885
CAAGGC	0.956	0.935	0.949
CGGUGA	1.36	1.39	1.35
ACCCAG	1.32	1.27	1.32
CCUGAC	1.32	1.33	1.34
CAUGCC	0.921	0.929	0.99

Sequence	RBNS R-value (protein concentration: 250 nM)	RBNS R-value (protein concentration: 500 nM)	RBNS R-value (protein concentration: 1000 nM)
GGUGAU	2.66	2.69	2.75
AAUUAG	0.641	0.657	0.639
GUGUGA	1.5	1.51	1.48
UGUGAC	1.17	1.18	1.16
AAAUGA	2.48	2.3	2.4
GAGGAG	1.12	1.09	1.02
GAUUCG	2.64	2.49	2.51
GAUUGG	2.35	2.26	2.17
UAAUGA	1.69	1.65	1.71
AAUGGG	1.06	1.06	1.03
UAUGAU	4.89	4.59	4.9
GGAGUU	0.958	0.98	0.948
UGUGAU	3.77	3.62	3.78
CGUGAA	0.949	0.925	0.895
AAGGCU	0.979	0.991	0.95
UUGAUA	4.42	4.38	4.81
CACGAU	1.8	1.82	1.95
GGUAGU	0.858	0.895	0.812
GACCAG	1.1	1.11	1.09
GGAUUG	1.22	1.22	1.15
AGAUGA	2.69	2.61	2.72
GUGGAG	0.967	0.977	0.96
GUGAAU	0.995	1	0.944

Sequence	RBNS R-value (protein concentration: 250 nM)	RBNS R-value (protein concentration: 500 nM)	RBNS R-value (protein concentration: 1000 nM)
GAUGCC	2.7	2.6	2.86
CAGCGU	0.779	0.809	0.78
GAAUGU	0.999	1	0.972
AAUGCU	0.903	0.932	0.944
UUUUGC	1.25	1.28	1.3
UUAGCC	0.885	0.907	0.915
ACCUCG	1.08	1.06	1.06
CGUUUG	1.1	1.09	1.08
CUUAGA	0.933	0.948	0.93
ACGAAC	0.96	0.939	0.926
GACAAC	1.09	1.07	1.07
GAUUCC	2.42	2.37	2.49
CAUGCU	0.844	0.875	0.883
AGAUGG	1.49	1.46	1.49
UAUGCA	0.689	0.714	0.705
GAUGCU	2.48	2.42	2.51
CGCUUA	0.602	0.629	0.617
GUGAUA	2.97	2.94	3.2
UCUGAA	1.01	1.03	0.99
CUUGAU	4.89	4.7	4.93
UAUGCC	0.797	0.84	0.861
UAUUCU	0.707	0.731	0.734
AACAUA	0.429	0.465	0.417

Sequence	RBNS R-value (protein concentration: 250 nM)	RBNS R-value (protein concentration: 500 nM)	RBNS R-value (protein concentration: 1000 nM)
UUGAUG	7.94	6.95	6.96
GUGAAG	0.939	0.946	0.891
UUUGAU	6.28	5.82	6.05
GCGUCG	0.809	0.784	0.765
GGAUAC	0.904	0.919	0.891
AGGAUC	0.785	0.788	0.757
AAUUGU	0.811	0.836	0.821
GCUACU	0.838	0.861	0.829
UAGAUG	1.64	1.65	1.73
UAGUGG	0.775	0.827	0.76
GUUGAU	4.02	3.81	3.96
CGAUCU	1.15	1.15	1.19
CGAUUU	2.59	2.56	2.71
UUAUGC	0.736	0.778	0.779
UAUACC	0.57	0.601	0.592
UUUGAC	1.48	1.47	1.5
CAGAUG	1.85	1.83	1.93
GGAUGC	1.08	1.04	1.08
UUUGUU	0.893	0.907	0.907
AGAUAC	1.02	1.09	1.09
GAUCUA	1.19	1.23	1.27
CGAUGG	2.05	1.98	2
AAUUCU	1.06	1.05	1.06

Sequence	RBNS R-value (protein concentration: 250 nM)	RBNS R-value (protein concentration: 500 nM)	RBNS R-value (protein concentration: 1000 nM)
ACAUCG	0.752	0.777	0.749
AUGAUU	7.34	6.63	6.94
GAUGUG	3.46	3.14	3.14
AUGAUC	2.74	2.71	2.97
CAUUAC	0.471	0.51	0.491
UGAUCA	2.37	2.38	2.64
ACGAAU	0.896	0.896	0.865
AGAUUU	1.72	1.72	1.83
AAUCAC	0.701	0.714	0.718
GAUUUU	3.71	3.43	3.56
GAACCU	1.11	1.1	1.07
ACCGCG	1.03	1.03	1.04
AGCUGA	1.72	1.68	1.68
ACGAUC	0.998	1	1.05
UCGGAA	0.911	0.907	0.87
GAUGGU	1.92	1.85	1.9
CGAUGC	2.07	2.1	2.31
CAAUGA	2.27	2.18	2.28
GUCAAU	0.655	0.685	0.671
AACCUG	1.37	1.36	1.38
AAAUGC	0.942	0.952	0.985
AUGCAG	1.15	1.16	1.18
CUCACG	0.951	0.969	0.993

Sequence	RBNS R-value (protein concentration: 250 nM)	RBNS R-value (protein concentration: 500 nM)	RBNS R-value (protein concentration: 1000 nM)
UUUUGU	0.927	0.945	0.932
AGGAUA	0.874	0.876	0.848
CAUUCC	0.948	0.975	0.997
GAUAGC	2.53	2.39	2.48
UCCCAU	0.805	0.831	0.834
ACAUUG	1.19	1.17	1.2
CAUGUG	1.02	1.04	1.03
GACGAG	1.19	1.18	1.13
CGUACU	0.773	0.765	0.73
CAUGUC	0.705	0.722	0.733
AGUCCU	0.811	0.839	0.826
UUACGC	0.784	0.803	0.805
GAUGCA	2.66	2.5	2.68
GUAAAA	0.762	0.753	0.701
AUCUAA	0.647	0.67	0.637
UCCCAA	0.972	0.967	0.987
GGAUCC	0.932	0.922	0.909
UGAUAA	4.34	4.21	4.69
UACUUC	0.69	0.719	0.702
CAUUAA	0.41	0.435	0.403
GCGCAG	1.01	1.03	1.03
UUAUGA	1.76	1.72	1.81
UUUACC	0.764	0.778	0.794

Sequence	RBNS R-value (protein concentration: 250 nM)	RBNS R-value (protein concentration: 500 nM)	RBNS R-value (protein concentration: 1000 nM)
CCGGUC	0.872	0.923	0.916
CCGGUG	1.11	1.14	1.12
GCAAGC	0.92	0.933	0.931
AUUUAC	0.935	0.952	0.963
CAUGAU	5.84	5.36	5.72
UGAUUU	7.9	7.06	7.22
AAUUGA	2.42	2.26	2.31
AAUGUA	0.646	0.662	0.639
UGCUGA	2.04	1.98	1.99
UAUUCA	0.554	0.565	0.571
CAUUUC	0.888	0.94	1
AGCCUG	1.33	1.33	1.36
GAUUAC	2.72	2.65	2.82
AGAUAG	1.08	1.1	1.11
CAGAUU	1.53	1.52	1.61
AGAUCU	0.946	0.924	0.93
GGAUAU	0.856	0.872	0.845
CAAGGA	1	0.973	0.963
UAUGAC	0.93	0.947	0.974
GAUUAA	2.47	2.37	2.56
UUCUUU	0.927	0.977	1
AUCUGU	0.889	0.916	0.89
AAACAA	0.781	0.765	0.773

From the supplement of paper PMC13392028
